Measured values from PubChem BioAssay (Tox21).
A number with no mark means an inactive call. Results filed as inconclusive are left out. Activity calls are given as the source filed them. The call rests on the fitted dose curve; in most records, active means well fitted activation curve with a large enough effect in the repeat runs; inconclusive means weak or mixed curves; inactive means flat fitted curve, though single readings scatter.

Experiment: A CellTox Green Cytotoxicity Assay to monitor cytotoxicity in HepG2 cells - 0 hour (AID 1224882); further: nearly all actives have a fitted effect of over 35% in size
Details: CellTox Green fluorescence; series mostly up to 76.8 µM; cytotoxicity: at the top concentration
Outline: (§1)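 Real-time cytotoxicity: fluorescence of a cell-impermeant cyanine dye binding DNA of dead HepG2 cells, measured repeatedly (0–40 h) during compound exposure at 37 C. Cells seeded 600/well with reagent, dosed after 5 h.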
On the % scale 0 is the no-effect control and ±100 the full control effect.

Row | SMILES | Potency | cytotoxicity
1 | Clc1ccc(C(c2ccccc2Cl)C(Cl)Cl)cc1 (stereo not given) | inactive | –
2 | O[C@@H](c1cc(C(F)(F)F)nc2c(C(F)(F)F)cccc12)[C@H]1CCCCN1 | – | 8.57% [at 35.3 µM]
3 | CC(C)=C1CC[C@@H](C)CC1=O | – | -1.63%
4 | SCCCCCCCCS | – | 2.02%

Experiment: A CellTox Green Cytotoxicity Assay to monitor cytotoxicity in HepG2 cells - 32 hour (AID 1224883); further: nearly all actives have a fitted effect of over 50% in size; further: potency means the concentration at half of the fitted maximal effect
Details: CellTox Green fluorescence; series mostly up to 76.8 µM; cytotoxicity increase: at the top concentration
Outline: as §1

Row | SMILES | cytotoxicity increase | Potency
5 | CCC(=O)CC(C)CC (stereo not given) | 8.4% [at 0.29 µM] | –
6 | C=C/C=C/C=C/CCCCC | -4.15% [at 15.8 µM] | –
7 | Oc1c(Br)cc(Br)c2cccnc12 | 9.62% [at 35.3 µM] | –
8 | CCCCCCCC/C=C\CCCCCCCC(=O)NCc1ccc(O)c(OC)c1 | 1.2% [at 35.3 µM] | –
9 | CCCOc1sc(C(=O)N2CCC(c3cc(CN)ccc3F)CC2)c(C)c1Br | – | 17.9 µM (active)
10 | O=S(O)O | -11% [at 15.8 µM] | –
11 | NCCCCCCNCCCCCCN | -0.0417% | –
12 | C=CC/C=C/C/C=C/C/C=C/C | -6.34% | –
13 | C=CCCCCCCC=C | 1.36% | –
14 | CCCCN(C)C | 1.91% | –
15 | CC(NCCC(c1ccccc1)c1ccccc1)c1ccccc1 (stereo not given) | – | 15.1 µM (active)
16 | CCCCCCCCCCCCCCCC | -5.8% | –
17 | CCc1cccc(CC)c1NC(=O)C(=O)O | 10.1% | –
18 | O=C1OC(OC(=O)c2cccnc2Nc2cccc(C(F)(F)F)c2)c2ccccc21 (stereo not given) | 2.5% [at 35.3 µM] | –
19 | CN1[C@@H]2CC[C@H]1CC(OC(=O)C(CO)c1ccccc1)C2 (stereo not given in full) | – | inactive
20 | CC(COC(=O)c1ccccc1)OC(=O)c1ccccc1 (stereo not given) | -2.36% | –
21 | CCOC(=O)CN | -1.23% | –
22 | COC(=O)CC(C)CCC=C(C)C (stereo not given) | 9.65% | –

Row | SMILES | cytotoxicity increase | Potency
23 | CCCCCCCC(=O)OCC | 1.44% | –
24 | CCOC(/C=C(\C)CCC=C(C)C)OCC | -9.14% | –
25 | CCC1CCCCC1 | -14.1% | –
26 | CCCCCCCCCCCCCCNCCO | – | 7.56 µM (active)
27 | O=C1c2c(O)ccc(O)c2C(=O)c2c(NCCNCCO)ccc(NCCNCCO)c21 | -65.7% [at 35.3 µM] | –
28 | Cc1c(-c2ccc(O)cc2)n(Cc2ccc(OCCN3CCCCCC3)cc2)c2ccc(O)cc12 | – | 10.7 µM (active)
29 | C=CC(C)(CCC=C(C)C)OC(=O)/C=C/c1ccccc1 (stereo not given) | – | 43.6 µM (active)
30 | COc1nccnc1CC(C)C | 1.44% | –
31 | CCCCC(CC)COC(=O)c1ccc(O)cc1 (stereo not given) | – | 34.7 µM (active)
32 | Cc1c(C(=O)O)cccc1[N+](=O)[O-] | -3.4% | –
33 | Clc1ccccc1CN1CCc2sccc2C1 | -1.4% [at 35.3 µM] | –
34 | Clc1ccc(C(c2ccccc2Cl)C(Cl)Cl)cc1 (stereo not given) | 3.82% [at 35.3 µM] | –
35 | CCC(C)c1ccccc1 (stereo not given) | -9.6% | –
36 | CCCCCCCOC(=O)c1ccccc1C(=O)OCCCCCCC | -8.22% | –
37 | COCC(=O)O[C@]1(CCN(C)CCCc2nc3ccccc3[nH]2)CCc2cc(F)ccc2[C@@H]1C(C)C | – | 10.7 µM (active)
38 | O[C@@H](c1cc(C(F)(F)F)nc2c(C(F)(F)F)cccc12)[C@H]1CCCCN1 | – | 19 µM (active)
39 | CC(C)=C1CC[C@@H](C)CC1=O | 6.66% | –
40 | SCCCCCCCCS | – | 19.5 µM (active)
